According to PubChem BioAssay:
“And” between values parts separate entries of the source, which are not always exact repeats. Equal values may be shown once. The source made the active and inactive calls. Unless noted, no stated cut-off is given here; in the data, active means parasite load remaining mostly below about 12% (no sharp cut-off); inactive means mostly above about 10%.

Columns and labels:
[1] = P. berghei load reduction in hepatocytes – cell-based, HepG2, luciferase luminescence, HepG2 viability, primary screen (AID 624349);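 further: 100% = mean of DMSO negative control wells on the same plate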; conditions: P. berghei liver stage in HepG2, luciferase luminescence, concentration not given here; parasite load remaining: stronger effect = lower value; viability: measured here: HepG2 viability without parasites
[2] = Wnt pathway potentiators raising nuclear beta-catenin – imaging, WNT3A-conditioned medium, mouse C2C12, NPC library, primary screen (AID 1117326; in the data active means nuclear beta-catenin stimulation mostly above about 4.2%, no sharp cut-off; inactive means mostly below about 10%); conditions: stronger effect = higher value
[3] = stimulators of insulin release from INS-1E, primary screen, cell-based, 5 mM glucose, NPC library (AID 1117329;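 active means compound raises insulin release from rat beta cells at 5 mM glucose, no numeric limit stated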); conditions: rat INS-1E insulin secretion, at 10 µM, stronger effect = higher value
[4] = growth inhibition of GSK3B-pretreated HCT116 cells – cell-based, CellTiter-Glo, 0.2 to 20 µM (AID 1117336;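 active means compounds lowering colon cancer cell viability after pretreatment blocking the GSK3B kinase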); conditions: HCT116 viability after GSK3B inhibitor, at 20 µM, stronger effect = higher value
[5] = inhibition of endothelial tube formation, primary screen, imaging, VEGF stimulated, CD31 staining, tube area, NPC library (AID 1117340;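 active means compound that reduces growth-factor-driven endothelial tube area in a mixed cell culture, no cutoff stated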); conditions: VEGF-stimulated ADSC/ECFC co-culture, at 10 µM, stronger effect = higher value
[6] = GLP1 release stimulators, primary, NCI-H716, NPC library (AID 1117341;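 active means compound raises GLP1 secretion from the human gut endocrine cells, with no numeric limit stated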); conditions: NCI-H716 cells, at 10 µM, stronger effect = higher value
[7] = HCT116 colon cancer cell growth inhibition, primary screen, CellTiter-Glo luminescence, NPC library (AID 1117342;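 active means compounds that lower survival of HCT116 colon cancer cells in the luminescence readout, no numeric limit stated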); conditions: at 20 µM (top of the series)
[8] = reduced SW480 viability measured with CellTiter-Glo, NPC library, primary (AID 1117343;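 active means compounds that lower viability of the colon cancer cells in the luminescence readout, with no numeric limit stated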); conditions: CellTiter-Glo luminescence; at 20 µM (top of the series)
[9] = NPC library primary testing for decreased DLD-1 cell viability via CellTiter-Glo (AID 1117346;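 active means compounds that lower survival of DLD-1 colon cancer cells in the luminescence readout, no cutoff given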); conditions: DLD-1 viability, CellTiter-Glo luminescence; at 20 µM (top of the series)
[10] = EMT-state selective cytotoxicity in co-culture – imaging, PC-3E GFP, TEM4-18 mCherry, primary screen (AID 1345086;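 active means compounds killing one labelled cell type while sparing the other, by normalised counts and ratio limits, not self-fluorescent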;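 on all read-outs here: cells exposed to compound for 72 h before imaging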;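 on red/green cell ratio (normalised): normalised mesenchymal count divided by normalised epithelial count so high means epithelial killing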); conditions: PC-3E GFP / TEM4-18 mCherry co-culture, imaging cell counts, at 1 µM; for red/green cell ratio (normalised): actives lie on both sides
[11] = tested on: Aerobactin synthetase IucA (Klebsiella pneumoniae hvKP1); experiment: IucA enzyme inhibition, primary screen, biochemical, Spectrum library (AID 1346200; call rule not given here;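 further: 100% = wells without compound and 0% = wells lacking enzyme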); conditions: malachite green pyrophosphate, A620, at 8 µM, stronger effect = lower value
[12] = viability loss with induced miR-34 in A549 – imaging, A549 dox-inducible miR-34, nuclei and caspase counts, primary screen (AID 1347080;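 active means compounds whose cell count with miR-34 switched on is under 0.7 times the count with it off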); conditions: A549 miR-34 inducible, Hoechst nuclei count, 48 h
[13] = MELAS cybrid and Rieske KO viability enhancers – cell-based, MELAS cybrids, Rieske KO mouse fibroblasts, CellTiter-Glo, primary screen (AID 1508586;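 active means mean z-score across replicates of 1.96 or higher in either the MELAS or the Rieske mutant cell line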;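 further: z relative to plate mean and SD of compound and empty wells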); conditions: low glucose
[14] = biological target: NAD(+) hydrolase SARM1 (Homo sapiens) (UniProt Q6SZW1); experiment: blocking NAD cleavage by SARM1 SAM-TIR – cell lysate, NAD-Glo luminescence (AID 1508614;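 active means compound whose remaining NAD level is above about 45 nM, limit read from the data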); conditions: SAM-TIR HEK293T lysate NADase, at 1 µM, stronger effect = higher value
Sequence of NAD(+) hydrolase SARM1 (Homo sapiens) (Q6SZW1 whole entry, looked up, the tested form may be a part): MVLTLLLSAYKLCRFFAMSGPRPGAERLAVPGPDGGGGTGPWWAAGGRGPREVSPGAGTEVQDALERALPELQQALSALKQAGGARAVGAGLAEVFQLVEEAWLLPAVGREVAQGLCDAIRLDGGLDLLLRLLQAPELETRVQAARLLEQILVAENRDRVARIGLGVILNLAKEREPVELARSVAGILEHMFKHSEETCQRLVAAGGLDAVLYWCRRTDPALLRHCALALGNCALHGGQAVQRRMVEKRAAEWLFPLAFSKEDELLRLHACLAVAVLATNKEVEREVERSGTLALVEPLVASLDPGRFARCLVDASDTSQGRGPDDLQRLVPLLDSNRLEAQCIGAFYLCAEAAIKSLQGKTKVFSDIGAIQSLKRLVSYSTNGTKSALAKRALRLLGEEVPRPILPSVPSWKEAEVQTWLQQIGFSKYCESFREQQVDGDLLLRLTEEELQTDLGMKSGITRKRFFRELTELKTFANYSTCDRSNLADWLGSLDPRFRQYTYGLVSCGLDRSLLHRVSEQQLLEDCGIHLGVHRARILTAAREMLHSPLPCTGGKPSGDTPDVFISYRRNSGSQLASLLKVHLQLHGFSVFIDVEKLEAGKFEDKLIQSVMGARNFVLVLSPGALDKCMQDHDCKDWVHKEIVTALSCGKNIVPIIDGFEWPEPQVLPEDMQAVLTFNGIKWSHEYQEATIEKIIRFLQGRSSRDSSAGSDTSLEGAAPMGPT

[15] = biological target: Mitogen-activated protein kinase 7 (Homo sapiens) (UniProt Q13164); experiment: Gal4-ERK5 driven luciferase induction – cell-based, HTS, primary screen (AID 1508626;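 active means luciferase signal above three times the same-plate solvent-only control wells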;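 further: luciferase driven by Gal4-ERK5 fusion binding five Gal4 sites before minimal TATA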); conditions: HeLa Gal4-ERK5 transactivation, 18 h, at 5 µM, stronger effect = higher value
Sequence of Mitogen-activated protein kinase 7 (Homo sapiens) (Q13164 whole entry, looked up, the tested form may be a part): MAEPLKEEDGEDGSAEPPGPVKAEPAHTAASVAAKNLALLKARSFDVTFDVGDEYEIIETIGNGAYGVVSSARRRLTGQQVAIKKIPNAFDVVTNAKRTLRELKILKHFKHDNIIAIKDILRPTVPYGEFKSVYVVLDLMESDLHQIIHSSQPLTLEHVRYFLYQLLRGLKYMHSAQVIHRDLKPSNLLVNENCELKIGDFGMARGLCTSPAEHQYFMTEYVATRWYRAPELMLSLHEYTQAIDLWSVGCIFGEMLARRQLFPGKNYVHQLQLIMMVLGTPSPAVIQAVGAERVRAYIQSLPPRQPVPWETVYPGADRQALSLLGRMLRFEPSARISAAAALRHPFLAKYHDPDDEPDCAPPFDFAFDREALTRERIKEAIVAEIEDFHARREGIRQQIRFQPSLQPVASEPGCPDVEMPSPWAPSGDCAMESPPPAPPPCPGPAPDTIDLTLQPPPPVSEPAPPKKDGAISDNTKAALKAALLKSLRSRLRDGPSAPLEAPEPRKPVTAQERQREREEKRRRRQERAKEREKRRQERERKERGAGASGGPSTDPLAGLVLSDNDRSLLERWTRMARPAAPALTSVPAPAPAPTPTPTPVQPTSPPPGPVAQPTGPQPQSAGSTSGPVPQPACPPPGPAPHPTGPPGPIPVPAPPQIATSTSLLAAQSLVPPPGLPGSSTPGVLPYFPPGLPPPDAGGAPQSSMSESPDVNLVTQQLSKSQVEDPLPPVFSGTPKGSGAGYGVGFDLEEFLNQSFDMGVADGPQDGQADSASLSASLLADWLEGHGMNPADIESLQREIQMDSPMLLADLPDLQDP

[16] = galactose survival enhancers in mitochondrial complex I cybrids – cell-based, galactose medium, ATP luminescence, primary screen (AID 1645843;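 active means z-score of at least 1.8 in each of two replicates, scored against plate mean and spread of sample wells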;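 further: positive z means more ATP and so rescue of galactose-driven cybrid death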); conditions: complex I mutant cybrid cells, 72 h, stronger effect = higher value
[17] = yeast 75Q aggregation reduction – 75Q-TubU reporter (AID 1593); conditions: Yeast 75Q polyglutamine aggregation reporter
[18] = blockers of cytochrome c efflux from mitochondria – biochemical, purified mitochondria (AID 1603); conditions: stronger effect = lower value;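 further: mouse liver mitochondria challenged with calcium chloride; signal normalized to the plate average as 100%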
[19] = polyglutamine aggregate formation blockers (AID 1604); conditions: polyglutamine-induced protein aggregation inhibition assay; stronger effect = higher value; tested at 2.5 µM
[20] = measured here: epithelial PC-3E GFP cell survival
[21] = measured here: mesenchymal TEM4-18 mCherry cell survival
[22] = measured here: relative caspase fold change +Dox/-Dox
[23] = measured here: total cells with miR-34 induction, stronger effect = lower value
[24] = measured here: total cells without miR-34 induction
[25] = MELAS cybrid survival, CellTiter-Glo 48 h, stronger effect = higher value
[26] = Rieske KO mouse fibroblast survival, CellTiter-Glo 72 h

**Q.** For Oc1cc(Cl)ccc1Oc1ccc(Cl)cc1Cl, which parasite load remaining [1] is on record?
**A.** Its parasite load remaining is -1.97% (inactive) and 16.2% (inactive).

**Q.** What about the viability [1] of the same molecule?
**A.** Its viability is 75.8% and 88.8%.

**Q.** And the nuclear beta-catenin stimulation ([2]; at 10 µM)?
**A.** The nuclear beta-catenin stimulation was 1.1% (inactive).

**Q.** And the nuclear beta-catenin stimulation ([2]; stimulation, at 2 µM)?
**A.** Its nuclear beta-catenin stimulation is 0.7%.

**Q.** What about the insulin secretion stimulation [3] of the same molecule?
**A.** The insulin secretion stimulation was 1.4% (inactive).

**Q.** What about the viability decrease [4] of the same molecule?
**A.** Its viability decrease is 48.8% (inactive).

**Q.** What about the tube area decrease [5] of the same molecule?
**A.** Its tube area decrease is 104% (active).

**Q.** What about the GLP1 secretion stimulation [6] of the same molecule?
**A.** The GLP1 secretion stimulation was 26.8% (active).

**Q.** What about the inhibition of viability [7] of the same molecule?
**A.** Its inhibition of viability is 95% (active).

**Q.** And the viability decrease (inhibition) [8]?
**A.** The viability decrease (inhibition) was 112% (active).

**Q.** And the viability decrease (inhibition) [9]?
**A.** The viability decrease (inhibition) was 51.4% (active).

**Q.** And the red/green cell ratio (normalised) [10]?
**A.** The red/green cell ratio (normalised) was 0.82 (inactive).

**Q.** What about the normalised cell number [10, 20] of the same molecule?
**A.** Its normalised cell number is 1.03.

**Q.** And the normalised cell number [10, 21]?
**A.** The normalised cell number was 0.84.

**Q.** What about the activity remaining [11] of the same molecule?
**A.** Its activity remaining is 106% (inactive).

**Q.** And the fold change ([12]; stronger effect = lower value)?
**A.** Its fold change is 1.03 (inactive) and 0.888 (inactive).

**Q.** And the fold change [12, 22]?
**A.** Its fold change is 2.38 and 7.01.

**Q.** And the cell count [12, 23]?
**A.** Its cell count is 7170 and 12100.

**Q.** What about the cell count [12, 24] of the same molecule?
**A.** The cell count was 6950 and 13600.

**Q.** What about the z-score [13, 25] of the same molecule?
**A.** The z-score was -0.777 (inactive).

**Q.** What about the z-score [13, 26] of the same molecule?
**A.** The z-score was -0.145.

**Q.** What about the remaining NAD [14] of the same molecule?
**A.** Its remaining NAD is 10 nM (inactive).

**Q.** What about the luciferase signal [15] of the same molecule?
**A.** The luciferase signal was 48 AU (inactive).

**Q.** And the z-score [16]?
**A.** Its z-score is -1.48 (inactive).

**Q.** What does the source list for CCCC(C)C1(CC)C(=O)N=C(S)NC1=O (stereo not given)?
**A.** score [17]: 1.17; cytochrome c release ratio [18]: 1.02; inhibition of aggregation [19]: 30.6%; parasite load remaining [1]: 29.3% (inactive); viability [1]: 123%; nuclear beta-catenin stimulation ([2]; at 10 µM): 0.1% (inactive); nuclear beta-catenin stimulation ([2]; stimulation, at 2 µM): -0.3%; insulin secretion stimulation [3]: -0.2% (inactive); viability decrease [4]: -5.2% (inactive); tube area decrease [5]: -13.6% (inactive); GLP1 secretion stimulation [6]: 0.9% (inactive); inhibition of viability [7]: -4.4% (inactive); viability decrease (inhibition) [8]: 95.4% (active); viability decrease (inhibition) [9]: 3.85% (inactive); red/green cell ratio (normalised) [10]: 1.19 (inactive); normalised cell number [10, 20]: 1.01; normalised cell number [10, 21]: 1.21; activity remaining [11]: 91.6% (inactive); fold change ([12]; stronger effect = lower value): 0.92 (inactive); fold change [12, 22]: 4.02; cell count [12, 23]: 10900; cell count [12, 24]: 11900; remaining NAD [14]: 10 nM (inactive); luciferase signal [15]: 60 AU (inactive)

**Q.** What does the source list for c1ccc2c(c1)OCC(C1=NCCN1)O2 (stereo not given)?
**A.** parasite load remaining [1]: 48.2% (inactive) and 42.6% (inactive); viability [1]: 92.9% and 100%; nuclear beta-catenin stimulation ([2]; at 10 µM): 5.9% (inactive); nuclear beta-catenin stimulation ([2]; stimulation, at 2 µM): -1.4%; insulin secretion stimulation [3]: 2.3% (inactive); viability decrease [4]: 14.1% (inactive); tube area decrease [5]: -4.8% (inactive); GLP1 secretion stimulation [6]: 0.1% (inactive); inhibition of viability [7]: 17.5% (inactive); viability decrease (inhibition) [8]: 33.2% (inactive); viability decrease (inhibition) [9]: -3.9% (inactive); red/green cell ratio (normalised) [10]: 0.85 (inactive); normalised cell number [10, 20]: 1.22; normalised cell number [10, 21]: 1.03; z-score [13, 25]: 0.698 (inactive) and 0.759 (inactive); z-score [13, 26]: -0.433 and -0.198; remaining NAD [14]: 10 nM (inactive); z-score [16]: -1 (inactive) and -0.91 (inactive) and -1.57 (inactive)

**Q.** With CCC(COC(=O)c1cc(OC)c(OC)c(OC)c1)(c1ccccc1)N(C)C (stereo not given) as the molecule, how does the parasite load remaining [1] read?
**A.** Its parasite load remaining is 36% (inactive).

**Q.** What about the viability [1] of the same molecule?
**A.** The viability was 62.6%.

**Q.** And the nuclear beta-catenin stimulation ([2]; at 10 µM)?
**A.** The nuclear beta-catenin stimulation was 5.9% (inactive).

**Q.** What about the nuclear beta-catenin stimulation ([2]; stimulation, at 2 µM) of the same molecule?
**A.** Its nuclear beta-catenin stimulation is 1.2%.

**Q.** What about the insulin secretion stimulation [3] of the same molecule?
**A.** The insulin secretion stimulation was 2.2% (inactive).

**Q.** What about the viability decrease [4] of the same molecule?
**A.** The viability decrease was 49% (inactive).

**Q.** And the tube area decrease [5]?
**A.** The tube area decrease was 19.3% (inactive).

**Q.** What about the GLP1 secretion stimulation [6] of the same molecule?
**A.** Its GLP1 secretion stimulation is 5.8% (inactive).

**Q.** And the inhibition of viability [7]?
**A.** Its inhibition of viability is 64.3% (active).

**Q.** And the viability decrease (inhibition) [8]?
**A.** The viability decrease (inhibition) was 22.7% (inactive).

**Q.** And the viability decrease (inhibition) [9]?
**A.** Its viability decrease (inhibition) is 20.6% (inactive).

**Q.** And the red/green cell ratio (normalised) [10]?
**A.** Its red/green cell ratio (normalised) is 1 (inactive).

**Q.** And the normalised cell number [10, 20]?
**A.** Its normalised cell number is 1.04.

**Q.** And the normalised cell number [10, 21]?
**A.** Its normalised cell number is 1.04.

**Q.** And the activity remaining [11]?
**A.** Its activity remaining is 102% (inactive).

**Q.** And the fold change ([12]; stronger effect = lower value)?
**A.** Its fold change is 0.96 (inactive) and 0.993 (inactive).

**Q.** What about the fold change [12, 22] of the same molecule?
**A.** Its fold change is 0.946 and 0.715.

**Q.** What about the cell count [12, 23] of the same molecule?
**A.** Its cell count is 9130 and 7380.

**Q.** What about the cell count [12, 24] of the same molecule?
**A.** The cell count was 9520 and 7430.

**Q.** What about the z-score [13, 25] of the same molecule?
**A.** Its z-score is -0.0948 (inactive) and -0.436 (inactive).

**Q.** What about the z-score [13, 26] of the same molecule?
**A.** The z-score was -0.0807 and -0.229.

**Q.** What about the remaining NAD [14] of the same molecule?
**A.** The remaining NAD was 10 nM (inactive).

**Q.** And the luciferase signal [15]?
**A.** Its luciferase signal is 28 AU (inactive).

**Q.** And the z-score [16]?
**A.** The z-score was -1.25 (inactive).
